Each structure is given as a SMILES string. Records with an inconclusive call do not appear. Unmarked numbers belong to inactive results. Activity calls are given as the source filed them. Calls follow the shape of the dose curve; as a rule, active = well fitted cell-killing curve with a large enough effect in the repeat runs; inconclusive = weak or mixed curves, or effect the other way; inactive = no such curve, though single readings can be large or run the other way.
% is scaled to controls: 0 for no effect and ±100 for the full control effect; potency is read from the fitted curve at half-maximal effect.

The test is described as follows: qHTS assay to identify small molecule agonists of the RXR signaling pathway - cell viability counter screen (AID 1159529). Also: nearly all actives have a fitted effect of over 50% in size. The settings on record: RXR-alpha-bla HEK293T viability, CellTiter-Glo, 16 h; series mostly up to 76.8 µM; activity change, negative = cytotoxicity: at the top concentration. From the text: National Center for Advancing Translational Sciences [NCATS]
NIH Chemical Genomics Center [NCGC]
U.S. Environmental Protection Agency [EPA]
National Institutes of Environmental Health Sciences [NIEHS]
National Toxicology Program [NTP]
U.S. Food and Drug Administration [FDA]
The Retinoid X receptor (RXR), a nuclear hormone receptor expressed in liver, spleen, placenta, epidermis, central nervous system. These receptors are able to form homo and heterodimers with other nuclear receptors and due to this heterodimerizing ability, RXR functions as master regulators producing diverse physiological effects. Three subtypes of RXR exist; alpha, beta and gamma. Retinoid X receptor alpha (RXR-alpha) has potential roles in metabolic signaling pathways, skin alopecia, dermal cysts, cardiac development, insulin sensitization etc. Therefore screening environmental chemicals on RXR-alpha signaling can be used for the studies focused on such therapeutic applications. For quantification of RXR-alpha ligands signaling, GeneBLAzer RXR alpha-UAS-bla HEK 293T (Life Technologies, Carlsbad, CA) cells containing a beta-lactamase reporter-gene under control of Retinoid X receptor-alpha response element were used to screen Tox21 10K library. The cytotoxicity of the Tox21 compound library against the RXR-alpha HEK 293T cell line was tested in parallel by measuring cell viability using CellTiter-Glo assay (Promega Corporation, Madison, WI) in the same wells.
Tox21 Assay Protocol Summary:
RXR-alpha HEK 293T cells were dispensed at 2,000 cells/6 uL of assay medium containing 2% charcoal-stripped FBS using a Multidrop Combi (ThermoFisher Scientific, Waltham, MA) dispenser. The assay was performed in black wall/clear-bottom 1536-well plates (Greiner Bio-One North America Inc. Monroe, NC). Tetraoctyl ammonium bromide was used as a positive control in the cytotoxicity screen. After the assay plates were incubated at 37 C and 5% CO2 for 5 hr, 23 nL of compounds dissolved in DMSO, positive control or DMSO only were transferred to the assay plate by a Pintool station (Kalypsys, San Diego, CA). The assay plates were incubated at 37 C and 5% CO2 for 16 hr. One uL of LiveBLAzer B/G FRET substrate (Life Technologies) was added using a Flying Reagent Dispenser (FRD) (Aurora Discovery, San Diego, CA) and the plates were incubated at room temperature for 2 hr. Fluorescence intensity (405 nm excitation, 460/530 nm emission) was measured using an Envision plate reader (PerkinElmer, Shelton, CT). For cytotoxicity, 4 uL/well of CellTiter-Glo reagent was added into the assay plates using an FRD. After 30 min incubation at room temperature, the luminescence intensity was measured using a ViewLux plate reader (PerkinElmer).
On to `[O-][N+](=Nc1ccccc1)c1ccccc1`, for which the “activity change, negative = cytotoxicity” value was 4.46%. Regarding `CC(C)(C)CC(C)(C)N`, the “activity change, negative = cytotoxicity” value is 3.45%.

Consider `COc1cc(C)cc(O)c1`, for which the “activity change, negative = cytotoxicity” value is 8.95%. For the compound `CC(C)=CC(=O)O`, the “activity change, negative = cytotoxicity” value is 2.01%. Take `c1cc(CN2CCCCC2)cc(OCCCNc2nc3ccccc3s2)c1`: the “activity change, negative = cytotoxicity” value was -12.3% [at 35.3 µM]. Turning to `CCCc1ccccc1O`, the “activity change, negative = cytotoxicity” value is -5.56%.

For the compound `CCCCOCC(C)OCC(C)O` (stereo not given), the “activity change, negative = cytotoxicity” value is -14.5%. `O=c1[nH]c(=O)n([C@H]2O[C@H](CO)[C@@H](O)[C@@H]2O)cc1/C=C\Br`: the “activity change, negative = cytotoxicity” value is 4.07% [at 35.3 µM]. With `NC(CS)C(=O)O` (stereo not given), the “activity change, negative = cytotoxicity” value was -2.3% [at 35.3 µM]. Consider `CCCC=O`, for which the “activity change, negative = cytotoxicity” value was 1.13%.

In the case of `CC1(C)OC(=O)Nc2ccc(Br)cc21`, the “activity change, negative = cytotoxicity” value was 13.1% [at 35.3 µM].

Regarding `Nc1ncnc2c1ncn2Cc1c(F)cccc1Cl`, the “activity change, negative = cytotoxicity” value was 6.28% [at 35.3 µM]. Take `Oc1ccc2c(c1)OC[C@@H](N1CCC(O)(c3ccc(F)cc3)CC1)[C@H]2O`: the “activity change, negative = cytotoxicity” value was 6.21% [at 35.3 µM].

In the case of `C[N+](C)(C)CC[N+]1(C)Cc2c(Cl)c(Cl)c(Cl)c(Cl)c2C1`, the “activity change, negative = cytotoxicity” value was -2.26% [at 35.3 µM].

On to `O=C1CC2(CCCC2)CC(=O)N1`, for which the “activity change, negative = cytotoxicity” value was 6.24% [at 35.3 µM]. Turning to `C[C@H]1O[C@@H](n2cc(F)c(=O)[nH]c2=O)[C@H](O)[C@@H]1O`, the “activity change, negative = cytotoxicity” value is 11.6% [at 35.3 µM].

On to `OC[C@H]1O[C@@H]2O[C@H]3[C@H](O)[C@@H](O)[C@@H](O[C@H]4[C@H](O)[C@@H](O)[C@@H](O[C@H]5[C@H](O)[C@@H](O)[C@@H](O[C@H]6[C@H](O)[C@@H](O)[C@@H](O[C@H]7[C@H](O)[C@@H](O)[C@@H](O[C@H]8[C@H](O)[C@@H](O)[C@@H](O[C@H]9[C@H](O)[C@@H](O)[C@@H](O[C@H]1[C@H](O)[C@H]2O)O[C@@H]9CO)O[C@@H]8CO)O[C@@H]7CO)O[C@@H]6CO)O[C@@H]5CO)O[C@@H]4CO)O[C@@H]3CO`, for which the “activity change, negative = cytotoxicity” value was -3.49% [at 35.3 µM].

As for `CCN(CC)C(=O)c1ccc(O)c(OC)c1`, the “activity change, negative = cytotoxicity” value was 7.4% [at 35.3 µM].

On to `COC(=O)[C@H]1[C@H]2C[C@@H]3c4[nH]c5cc(OC)ccc5c4CCN3C[C@H]2C[C@@H](OC(=O)COc2ccc(OC)cc2)[C@@H]1OC`, for which the “activity change, negative = cytotoxicity” value was -6.47% [at 35.3 µM]. Regarding `O=C(O)C(O)[C@H](O)[C@@H](O)[C@H](O)[C@H](O)CO` (stereo not given in full), the Potency is 49.5 µM (active).

In the case of `O=C1C(CCS(=O)c2ccccc2)C(=O)N(c2ccccc2)N1c1ccccc1` (stereo not given), the “activity change, negative = cytotoxicity” value was -8.78% [at 35.3 µM]. The same measure, in the same setting: under `COc1cc(CCC(C)=O)ccc1O` stands 2.7%; under `OCC(CO)(CO)COCC(CO)(CO)CO`, 0.634%. On to `CC(C)CCCC(C)NCCC(C)C` (stereo not given), for which the “activity change, negative = cytotoxicity” value is 14.6% [at 35.3 µM]. The same measure, in the same setting: with `C=CCn1c(=O)n([C@@H]2O[C@H](CO)[C@@H](O)[C@H]2O)c2nc(N)[nH]c(=O)c21` the figure was -0.61% [at 35.3 µM]; with `CCCCCCCCCCCCCCC`, 1.31%; with `CCCCCN(CCCCC)C(=O)C(CCC(=O)O)NC(=O)c1ccc(Cl)c(Cl)c1` (stereo not given), -9.43% [at 35.3 µM]. In the case of `COc1ccc(COC=O)cc1`, the “activity change, negative = cytotoxicity” value is 0.296%. For `Nc1[nH]c(=O)ncc1F`, the “activity change, negative = cytotoxicity” value is 12.8% [at 35.3 µM].

Take `CCCOCC(C)OCC(C)O` (stereo not given): the “activity change, negative = cytotoxicity” value is -6.79%. `O=C1OC(=O)c2cc([N+](=O)[O-])ccc21`: the “activity change, negative = cytotoxicity” value was -1.14%.

On to `CC(C)(O)Cc1ccccc1`, for which the “activity change, negative = cytotoxicity” value is 12.4%. In the case of `N#CC1(O)CCCCC1`, the “activity change, negative = cytotoxicity” value was -4.07%. On the same count and under the same terms, with `CN1[C@@H]2CC[C@H]1CC(NC(=O)n1c(=O)[nH]c3ccccc31)C2` (stereo not given in full) the figure was -18.6% [at 35.3 µM].

On to `Nc1nc2c(ncn2CCC(CO)CO)c(=O)[nH]1`, for which the “activity change, negative = cytotoxicity” value is 0.979% [at 35.3 µM]. Take `CC(=O)N[C@@H](CCC(N)=O)C(=O)O`: the “activity change, negative = cytotoxicity” value was 4.56% [at 35.3 µM].

As for `CC(C)c1cccc(O)c1`, the “activity change, negative = cytotoxicity” value is -0.0314%.

For `Cc1ccc(Nc2ccc(O)c3c2C(=O)c2ccccc2C3=O)cc1`, the “activity change, negative = cytotoxicity” value was -0.914%. For `NCCNC(=O)c1ccc(Cl)cn1`, the “activity change, negative = cytotoxicity” value was -2.68% [at 35.3 µM].

Take `CC/C=C\CCCCO`: the “activity change, negative = cytotoxicity” value was -1.8%.

The values are drawn from PubChem BioAssay (Tox21).
